# Several values for one entry are separate records, joined by “and”; a condition that tells them apart may be missing. Identical values can stand only once. Values without a mark were called inactive. Inconclusive results are not listed. Entries that show only a call come without a potency. Activity calls are given as the source filed them. Unless noted, calls come from the whole dose curve.
# Assays:
# [1] = Nuclear factor erythroid 2-related factor 2/antioxidant responsive element (Nrf2/ARE) small molecule agonists: qHTS cell viability counter screen in human keratinocytes (AID 1919968; active = well fitted curve in the direction sought with a large enough effect in the repeat runs; an effect the other way counts as inactive or inconclusive; note: nearly all actives have a fitted effect of over 55% in size; note: potency is the fitted concentration of half-maximal effect)
# Summary of the method: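 Seed 1,500 KeratinoSens cells per well, then incubate 5 h at 37 C/5% CO2. Add compounds in DMSO and incubate 23 h. Add CellTiter-Fluor, wait 1 h and read fluorescence.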
# [2] = Nuclear factor erythroid 2-related factor 2/antioxidant responsive element (Nrf2/ARE) small molecule agonists: luciferase reporter gene qHTS assay in human keratinocytes (AID 1919969); note: nearly all actives have a fitted effect of over 35% in size; note: potency is the fitted concentration of half-maximal effect
# [3] = target: Gonadotropin-releasing hormone receptor (Homo sapiens) (UniProt P30968); assay: Human gonadotropin-releasing hormone receptor (GnRHR) small molecule agonists, calcium flux assay in GnRHR-HEK293 cells (AID 1920063); note: nearly all actives have a fitted effect of over 35% in size
# Chain of Gonadotropin-releasing hormone receptor (Homo sapiens) (P30968 whole entry, looked up): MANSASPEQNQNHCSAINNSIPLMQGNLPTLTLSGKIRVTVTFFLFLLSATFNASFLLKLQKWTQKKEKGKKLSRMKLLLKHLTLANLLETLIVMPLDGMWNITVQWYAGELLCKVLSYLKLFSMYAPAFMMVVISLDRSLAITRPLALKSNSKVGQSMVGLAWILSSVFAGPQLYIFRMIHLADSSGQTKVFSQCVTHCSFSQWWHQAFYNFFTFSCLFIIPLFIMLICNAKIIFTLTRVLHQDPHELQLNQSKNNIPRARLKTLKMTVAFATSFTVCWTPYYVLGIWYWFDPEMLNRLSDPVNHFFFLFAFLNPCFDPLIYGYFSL
# Summary of the method: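 Cells: HEK293 stably expressing human GnRHR. Steps: overnight (18 h) culture, 1 h calcium dye loading at 37 C, compound addition, kinetic fluorescence read at 480/540 nm. Each compound tested at 15 concentrations in triplicate.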
# [4] = target: KiSS-1 receptor (Homo sapiens) (UniProt Q969F8); assay: Human kisspeptin (KISS1R) small molecule agonists, calcium flux assay in KISS1R-HEK293 cells (AID 1920064; active = well fitted curve in the direction sought with a large enough effect in the repeat runs; an effect the other way counts as inactive or inconclusive)
# Chain of KiSS-1 receptor (Homo sapiens) (Q969F8 whole entry, looked up): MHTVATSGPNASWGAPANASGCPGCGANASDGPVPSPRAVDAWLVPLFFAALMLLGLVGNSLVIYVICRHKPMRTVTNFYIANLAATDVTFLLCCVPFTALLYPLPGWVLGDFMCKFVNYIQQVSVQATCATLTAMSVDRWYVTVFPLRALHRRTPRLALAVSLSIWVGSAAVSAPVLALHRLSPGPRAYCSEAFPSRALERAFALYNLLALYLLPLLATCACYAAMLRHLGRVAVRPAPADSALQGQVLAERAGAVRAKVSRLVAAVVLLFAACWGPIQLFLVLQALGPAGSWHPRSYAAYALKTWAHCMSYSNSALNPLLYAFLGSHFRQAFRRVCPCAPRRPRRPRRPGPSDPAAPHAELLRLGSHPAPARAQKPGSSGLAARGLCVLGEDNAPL
# Summary of the method: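 Cells plated and incubated 18 h; dye added, 1 h at 37 C; compounds in DMSO pinned in; signal read at 480/540 nm every second for 3 min. Each compound tested at 15 concentrations in triplicate.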
# [5] = p53 small molecule agonists, cell-based qHTS assay with human liver microsomes (AID 1963577)
# Summary of the method: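 Cells carrying a p53-responsive bla reporter were rested 5 h (37 C, 5% CO2) before compound transfer. Human liver microsomes plus NADPH, 0.5 mg/mL final apiece, supplied metabolism during the 16 h 37 C exposure.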
# [6] = p53 small molecule agonists, cell-based qHTS assay with rat liver microsomes (AID 1963578)
# Summary of the method: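 Fluorescence from a beta-lactamase reporter under a p53 response element was measured after cells had been incubated 16 h at 37 C with test compound and rat liver microsomes plus NADPH (0.5 mg/mL final each).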
# [7] = p53 small molecule agonists, cell-based qHTS assay with human liver microsomes: qHTS cell viability counter screen (AID 1963579); note: nearly all actives have a fitted effect of over 45% in size
# Summary of the method: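 Seed p53RE-bla cells at 4,000 per well; incubate 5 h at 37 C; add compound, human liver microsomes and NADPH; incubate 16 h at 37 C; add CellTiter-Glo; after 30 min at room temperature, read luminescence.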
# [8] = p53 small molecule agonists, cell-based qHTS assay with rat liver microsomes: qHTS cell viability counter screen (AID 1963580); note: nearly all actives have a fitted effect of over 45% in size
# Summary of the method: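 HCT-116 p53RE-bla, 4,000 cells/well, 5 h pre-incubation; cpd + rat liver microsomes 0.5 mg/mL + NADPH 0.5 mg/mL (final); 16 h, 37 C; CellTiter-Glo, 30 min RT; luminescence.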
# [9] = p53 small molecule agonists, cell-based qHTS assay: qHTS cell viability counter screen (AID 1963581); note: nearly all actives have a fitted effect of over 45% in size
# Summary of the method: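 Cells: HCT-116 with p53 response element-driven beta-lactamase. Treatment: 16 h, 37 C, compounds in DMSO. Read: CellTiter-Glo luminescence after 30 min RT.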
# [10] = p53 small molecule agonists, cell-based qHTS assay (AID 1963582; active = well fitted activation curve with a large enough effect in the signal ratio in the repeat runs, not every such curve was filed as active; the % refers to the signal ratio)
# Summary of the method: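 Quantitative HTS in p53RE-bla cells: after a 5 h settling period, compounds delivered in DMSO were left on cells for 16 h at 37 C, and reporter induction was measured as fluorescence following 2 h substrate loading.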
# [11] = target: 5-hydroxytryptamine receptor 2A (Homo sapiens) (UniProt P28223); assay: 5-hydroxytryptamine receptor 2A (HTR2A) small molecule antagonists, cell-based qHTS assay (AID 1963586); note: nearly all actives have a fitted effect of over 45% in size
# Chain of 5-hydroxytryptamine receptor 2A (Homo sapiens) (P28223 whole entry, looked up): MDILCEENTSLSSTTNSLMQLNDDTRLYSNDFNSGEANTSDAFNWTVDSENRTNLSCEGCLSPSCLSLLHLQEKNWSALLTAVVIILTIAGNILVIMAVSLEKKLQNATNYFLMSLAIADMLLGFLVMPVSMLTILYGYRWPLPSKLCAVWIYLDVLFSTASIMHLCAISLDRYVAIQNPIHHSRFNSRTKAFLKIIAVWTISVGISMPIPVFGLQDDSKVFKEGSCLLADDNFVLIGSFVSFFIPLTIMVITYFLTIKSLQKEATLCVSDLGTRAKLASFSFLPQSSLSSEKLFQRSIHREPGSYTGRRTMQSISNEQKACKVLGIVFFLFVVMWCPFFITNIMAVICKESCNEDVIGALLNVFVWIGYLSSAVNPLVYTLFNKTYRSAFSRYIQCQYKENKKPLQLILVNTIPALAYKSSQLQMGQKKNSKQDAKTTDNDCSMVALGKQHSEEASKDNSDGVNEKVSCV
# Summary of the method: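 Antagonist-mode intracellular calcium assay: DOI (4 nM) added after 5 min compound pre-incubation at room temperature to dye-loaded HTR2A-CHO cells. Fluorescence followed for 3 min, sampled every second.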
# [12] = target: Muscarinic acetylcholine receptor M1 (Homo sapiens) (UniProt P11229); assay: Cholinergic receptor muscarinic 1 (CHRM1) small molecule antagonists, cell-based qHTS assay (AID 1963588); note: nearly all actives have a fitted effect of over 40% in size
# Chain of Muscarinic acetylcholine receptor M1 (Homo sapiens) (P11229 whole entry, looked up): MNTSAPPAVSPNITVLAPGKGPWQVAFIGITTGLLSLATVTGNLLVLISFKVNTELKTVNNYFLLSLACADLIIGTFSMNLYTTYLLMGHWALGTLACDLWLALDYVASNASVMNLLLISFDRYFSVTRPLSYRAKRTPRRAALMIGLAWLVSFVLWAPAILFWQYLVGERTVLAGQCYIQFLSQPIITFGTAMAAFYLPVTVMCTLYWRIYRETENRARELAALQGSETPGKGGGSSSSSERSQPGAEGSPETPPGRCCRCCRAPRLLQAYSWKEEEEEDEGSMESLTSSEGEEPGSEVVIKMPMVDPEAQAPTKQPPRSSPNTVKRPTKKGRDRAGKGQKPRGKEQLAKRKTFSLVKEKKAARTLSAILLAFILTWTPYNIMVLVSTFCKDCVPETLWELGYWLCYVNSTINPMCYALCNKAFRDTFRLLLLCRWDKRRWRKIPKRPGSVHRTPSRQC
# Summary of the method: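 CHRM1-CHO calcium-flux assay, antagonist mode. Cells were seeded 18 h, dye-loaded 1 h at 37 C and given compound for 5 min at RT, then acetylcholine was added at 50nM. FDSS fluorescence was read 3 min; 15 concentrations, three runs.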
# [13] = target: Muscarinic acetylcholine receptor M1 (Homo sapiens) (UniProt P11229); assay: Cholinergic receptor muscarinic 1 (CHRM1) small molecule agonists, cell-based qHTS assay (AID 1963589); note: nearly all actives have a fitted effect of over 35% in size
# Summary of the method: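 Agonist-mode qHTS in CHO cells stably carrying human muscarinic M1. Intracellular calcium is tracked by fluorescence every second after compound transfer; each compound runs at 15 concentrations in three independent runs.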
# [14] = cAMP Responsive Elements (CRE) small molecule antagonists, cell-based qHTS assay (AID 1963591; active = well fitted inhibition curve with a large enough effect in the signal ratio in the repeat runs, not every such curve was filed as active; the % refers to the signal ratio)
# Summary of the method: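 Antagonist mode: test compounds are co-incubated with the adenylyl cyclase activator NKH477 (0.25 uM final) on CRE-bla HEK293T cells for 3 h at 37 °C, followed by LiveBLAzer substrate loading.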
# [15] = target: Beta-2 adrenergic receptor (Homo sapiens) (UniProt P07550); assay: Adrenergic beta2 receptor (ADRB2) small molecule antagonists, cell-based qHTS assay (AID 1963592); note: series mostly up to about 92 µM; nearly all actives have a fitted effect of over 50% in size
# Chain of Beta-2 adrenergic receptor (Homo sapiens) (P07550 whole entry, looked up): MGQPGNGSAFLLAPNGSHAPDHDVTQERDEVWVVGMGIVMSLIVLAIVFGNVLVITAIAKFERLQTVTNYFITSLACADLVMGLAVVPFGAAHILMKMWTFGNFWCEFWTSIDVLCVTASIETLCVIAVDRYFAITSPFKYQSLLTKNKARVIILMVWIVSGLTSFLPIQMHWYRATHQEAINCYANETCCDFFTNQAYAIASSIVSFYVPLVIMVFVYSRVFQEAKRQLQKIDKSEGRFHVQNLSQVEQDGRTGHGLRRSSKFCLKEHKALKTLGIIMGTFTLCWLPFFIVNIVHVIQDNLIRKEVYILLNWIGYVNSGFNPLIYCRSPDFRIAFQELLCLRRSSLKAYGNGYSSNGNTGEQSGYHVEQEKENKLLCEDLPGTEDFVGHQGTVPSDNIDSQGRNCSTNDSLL
# Summary of the method: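 Cells (CHO, stable ADRB2 overexpression) incubated 18-20hr at 37C; compounds added from DMSO; agonist mix (1nM isoproterenol, 100uM IBMX, 25uM Ro-20-1724) added; 0.5hr RT; d2-cAMP and anti-cAMP-cryptate added; 1hr RT; 665/615 nm read.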
# [16] = target: Beta-2 adrenergic receptor (Homo sapiens) (UniProt P07550); assay: Adrenergic beta2 receptor (ADRB2) small molecule agonists, cell-based qHTS assay (AID 1963593);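 note: CHO cells stably overexpressing human ADRB2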
# Summary of the method: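 CHO cells stably over-expressing ADRB2 were plated overnight at 37C, then dosed with compounds plus a stimulation mix containing 100uM IBMX and 25uM Ro-20-1724 for 0.5hr at room temperature. cAMP was measured by HTRF competition, 1hr.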
# [17] = target: D(2) dopamine receptor (Homo sapiens) (UniProt P14416); assay: Dopamine D2 receptor (DRD2) small molecule agonists, cell-based qHTS assay (AID 1963594); note: nearly all actives have a fitted effect of over 35% in size
# Chain of D(2) dopamine receptor (Homo sapiens) (P14416 whole entry, looked up): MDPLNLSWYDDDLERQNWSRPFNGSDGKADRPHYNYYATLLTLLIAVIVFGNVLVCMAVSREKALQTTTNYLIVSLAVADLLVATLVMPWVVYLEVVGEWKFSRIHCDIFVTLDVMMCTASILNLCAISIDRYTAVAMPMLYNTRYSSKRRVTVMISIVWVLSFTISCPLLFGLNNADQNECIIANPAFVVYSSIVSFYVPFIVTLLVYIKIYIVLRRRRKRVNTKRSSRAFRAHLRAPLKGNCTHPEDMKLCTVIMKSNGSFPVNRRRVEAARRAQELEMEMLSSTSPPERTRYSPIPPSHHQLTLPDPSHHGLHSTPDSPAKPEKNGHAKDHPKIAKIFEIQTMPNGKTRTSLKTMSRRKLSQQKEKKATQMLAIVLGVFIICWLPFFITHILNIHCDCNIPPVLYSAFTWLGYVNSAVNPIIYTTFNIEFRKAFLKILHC
# Summary of the method: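 cAMP accumulation in DRD2-HEK293 cells measured by HTRF after 1 h detection; compounds added 10 min before NKH477 (200nM […]) forskolin-analogue stimulation, 30 min at room temperature, with Ro20-1724 present at 0.1 mM final.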
# [18] = target: D(2) dopamine receptor (Homo sapiens) (UniProt P14416); assay: Dopamine D2 receptor (DRD2) small molecule antagonists, cell-based qHTS assay (AID 1963595; active = well fitted inhibition curve with a large enough effect in the signal ratio in the repeat runs, with a control signal flat; the % refers to the signal ratio)
# Summary of the method: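 HTRF cAMP read-out at 665 and 620 nm emission (340 nm excitation). Antagonist mode: compounds were tested against 12 nM quinpirole in DRD2-HEK293 cells, with 200 nM NKH477 raising cAMP and 0.1 mM Ro20-1724 blocking its breakdown.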
# [19] = target: 5-hydroxytryptamine receptor 2A (Homo sapiens) (UniProt P28223); assay: 5-hydroxytryptamine receptor 2A (HTR2A) small molecule agonists, cell-based qHTS assay (AID 1963587); note: nearly all actives have a fitted effect of over 30% in size
# Summary of the method: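 Kinetic calcium-flux fluorescence (2 min, 1 sec intervals) after compound addition in agonist mode. HTR2A-CHO cells were cultured 18 h, then dye-loaded 1 h at 37 C.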
# [20] = cAMP Responsive Elements (CRE) small molecule agonists, cell-based qHTS assay (AID 1963590)
# Summary of the method: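 Agonist mode qHTS in CRE-bla HEK 293T cells: compounds dosed from DMSO for 3 h at 37 C/5% CO2, followed by LiveBLAzer B/G FRET substrate for 2 h at room temperature.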
structure (smiles),measurement,setting,value
CC(=O)C(C)O (configuration not stated),Potency,[1],inactive
same,Potency,[2],inactive
same,Potency,[3],inactive
same,Potency,[4],inactive
same,Potency,[5],inactive
same,Potency,[6],inactive
same,Potency,[7],inactive
same,Potency,[8],inactive
same,Potency,[9],inactive
same,Potency,[10],inactive
same,Potency,[11],inactive
same,Potency,[12],inactive
same,Potency,[13],inactive
same,Potency,[14],inactive
same,Potency,[15],inactive
same,Potency,[16],inactive
same,Potency,[17],inactive
same,Potency,[18],inactive
CC(=O)O[C@H](CC(=O)[O-])C[N+](C)(C)C,Potency,[1],inactive
same,Potency,[2],inactive
same,Potency,[3],inactive
same,Potency,[4],inactive
same,Potency,[5],inactive
same,Potency,[6],inactive
same,Potency,[7],inactive
same,Potency,[8],inactive
same,Potency,[9],inactive
same,Potency,[10],inactive
same,Potency,[11],inactive
same,Potency,[19],inactive
same,Potency,[12],inactive
same,Potency,[13],inactive
same,Potency,[20],inactive
same,Potency,[14],inactive
same,Potency,[15],inactive
same,Potency,[17],inactive
same,Potency,[18],inactive
C=C(CC)C(=O)c1ccc(OCC(=O)O)c(Cl)c1Cl,Potency,[1],inactive
same,Potency,[2],24.2 µM (active) and 29.8 µM (active)
same,Potency,[3],inactive
same,Potency,[4],inactive
same,Potency,[5],inactive
same,Potency,[6],inactive
same,Potency,[7],inactive
same,Potency,[8],inactive
same,Potency,[9],inactive
same,Potency,[15],inactive
same,Potency,[16],inactive
same,Potency,[17],inactive
same,Potency,[18],inactive
Clc1nc2ccccc2s1,Potency,[1],inactive
same,Potency,[2],inactive
same,Potency,[3],inactive
same,Potency,[4],inactive
same,Potency,[5],inactive
same,Potency,[6],inactive
same,Potency,[7],inactive
same,Potency,[8],inactive
same,Potency,[9],inactive
same,Potency,[10],inactive
same,Potency,[11],inactive
same,Potency,[19],inactive
same,Potency,[12],inactive
same,Potency,[13],inactive
same,Potency,[15],inactive
same,Potency,[17],inactive
same,Potency,[18],inactive
CCN(CC)CC(=O)Oc1ccc(NC(C)=O)cc1,Potency,[1],inactive
same,Potency,[2],inactive
same,Potency,[3],inactive
same,Potency,[4],inactive
same,Potency,[5],inactive
same,Potency,[6],inactive
same,Potency,[7],inactive
same,Potency,[8],inactive
same,Potency,[9],inactive
same,Potency,[10],inactive
same,Potency,[11],inactive
same,Potency,[19],inactive
same,Potency,[20],inactive
same,Potency,[14],inactive
same,Potency,[15],inactive
same,Potency,[17],inactive
same,Potency,[18],inactive
O=C(Nc1ccc([N+](=O)[O-])cc1Cl)c1cc(Cl)ccc1O,Potency,[1],1.93 µM (active) and 291 nM (active)
same,Potency,[2],34.4 µM (active) and 41.1 nM (active)
same,Potency,[3],inactive
same,Potency,[4],inactive
same,Potency,[5],inactive
same,Potency,[6],inactive
same,Potency,[7],inactive
same,Potency,[8],inactive
same,Potency,[11],inactive
same,Potency,[19],inactive
same,"activity, negative = inhibition",[12],-9.19% [at 12.6 µM]
same,Potency,[13],inactive
same,"activity change, negative = inhibition",[15],-7.38% [at 19 µM]
same,Potency,[17],inactive
same,Potency,[18],inactive
C=CCCCCCCCCC(=O)OCCCC,Potency,[1],inactive
same,Potency,[2],inactive
same,Potency,[3],inactive
same,Potency,[4],inactive
same,Potency,[5],inactive
same,Potency,[6],inactive
same,Potency,[7],inactive
same,Potency,[8],inactive
same,Potency,[10],inactive
same,Potency,[11],inactive
same,Potency,[19],inactive
same,Potency,[12],inactive
same,Potency,[13],inactive
same,Potency,[20],inactive
same,Potency,[14],inactive
same,Potency,[15],inactive
same,Potency,[16],inactive
same,Potency,[17],inactive
same,Potency,[18],inactive
C/C(=C1\CCOC(=O)S1)N(C=O)Cc1cnc(C)nc1N,Potency,[1],inactive
same,Potency,[2],inactive
same,Potency,[3],inactive
same,Potency,[4],inactive
same,Potency,[5],inactive
same,Potency,[6],inactive
same,Potency,[7],inactive
same,Potency,[8],inactive
same,Potency,[9],inactive
same,Potency,[10],inactive
same,Potency,[19],inactive
same,Potency,[12],inactive
same,Potency,[13],inactive
same,Potency,[20],inactive
same,Potency,[14],inactive
same,Potency,[15],inactive
same,Potency,[16],inactive
same,Potency,[17],inactive
same,Potency,[18],inactive

# — PubChem BioAssay (Tox21)
